Assay results taken from PubChem BioAssay (Tox21).
“And” between values parts separate entries of the source, which are not always exact repeats. Identical values can stand only once. Results filed as inconclusive are left out. A structure can be active in one record and inactive in another. The source made the active and inactive calls. Unless noted, calls follow the shape of the dose curve; as a rule, active = well fitted curve in the direction sought with a large enough effect in the repeat runs; inconclusive = weak or mixed curves; inactive = no such curve, though single readings can be large; an effect the other way counts as inactive or inconclusive.

What was measured:
[1] = target: Estrogen receptor beta (Homo sapiens) (UniProt Q92731); experiment: qHTS assay to identify small molecule agonists of the estrogen receptor beta (ER-beta) signaling pathway (AID 1259377; active = well fitted activation curve with a large enough effect in the signal ratio in the repeat runs, not every such curve was filed as active; the % refers to the signal ratio; also: potency is read from the fitted curve at half-maximal effect)
Sequence of Estrogen receptor beta (Homo sapiens) (Q92731 whole entry, looked up): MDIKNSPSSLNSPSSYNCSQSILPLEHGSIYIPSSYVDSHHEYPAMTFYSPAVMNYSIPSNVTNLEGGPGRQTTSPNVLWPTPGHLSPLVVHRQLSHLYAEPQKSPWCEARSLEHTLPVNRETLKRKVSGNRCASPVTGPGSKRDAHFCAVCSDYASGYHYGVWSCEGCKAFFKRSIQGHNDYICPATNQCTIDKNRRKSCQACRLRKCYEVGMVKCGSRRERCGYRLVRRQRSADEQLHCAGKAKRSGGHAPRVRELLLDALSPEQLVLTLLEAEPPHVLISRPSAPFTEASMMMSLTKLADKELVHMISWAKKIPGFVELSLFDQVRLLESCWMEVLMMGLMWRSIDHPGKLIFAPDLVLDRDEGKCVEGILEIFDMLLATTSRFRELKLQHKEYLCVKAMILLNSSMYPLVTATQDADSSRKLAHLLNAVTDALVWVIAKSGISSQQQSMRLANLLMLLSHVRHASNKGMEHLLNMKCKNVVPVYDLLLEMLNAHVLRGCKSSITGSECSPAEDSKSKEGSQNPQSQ
How it was run: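 Read-out: beta-lactamase FRET fluorescence. Cell line: ER-beta-UAS-bla HEK293T in 2% charcoal-stripped FBS. Exposure: 16 hr at 37C. Substrate step: 2 h at room temperature.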

[2] = target: Estrogen receptor beta (Homo sapiens) (UniProt Q92731); experiment: qHTS assay to identify small molecule antagonists of the estrogen receptor beta (ER-beta) signaling pathway (AID 1259378; active = well fitted inhibition curve with a large enough effect in the signal ratio in the repeat runs, not every such curve was filed as active; the % refers to the signal ratio; also: potency is read from the fitted curve at half-maximal effect)
How it was run: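 Antagonist mode: compounds added to beta-lactamase reporter HEK293T ER-beta-UAS cells stimulated with E2 (1nM final), 16 hr at 37C. LiveBLAzer B/G FRET substrate, 2 hours room temperature, fluorescence read-out.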

[3] = qHTS assay to identify small molecule agonists of the androgen receptor (AR) signaling pathway in the presence of an antagonist - cell viability counter screen (AID 1259379); also: nearly all actives have a fitted effect of over 25% in size; also: potency is read from the fitted curve at half-maximal effect
How it was run: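 Cells: MDA-kb2 (MMTV-luc, AR and GR elements), 3,000/well, 5 hr settle. Added: nilutamide 3.0uM final, then compounds (15 conc.). Incubation: 16 hr, 37C, no CO2. Read-out: CellTiter-Fluor, 1 hr, fluorescence.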

[4] = qHTS assay to identify small molecule agonists of the estrogen receptor beta (ER-beta) signaling pathway - cell viability counter screen (AID 1259380); also: nearly all actives have a fitted effect of over 30% in size
How it was run: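 HEK293T ER-beta-UAS-bla; 2% CS-FBS; 6 hr pre-plate, 16 hr cpd at 37C/5% CO2; LiveBLAzer read first, then CellTiter-Glo 30 min RT, luminescence.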

[5] = qHTS assay to identify small molecule antagonists of the estrogen receptor beta (ER-beta) signaling pathway - cell viability counter screen (AID 1259382); also: nearly all actives have a fitted effect of over 55% in size; also: potency is read from the fitted curve at half-maximal effect
How it was run: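 Cells: ER-beta-UAS-bla HEK293T, 2,000/well, 2% CS-FBS, 6 hr settle. Cpd + E2 (1nM final), 16 hr, 37C/5% CO2. Bla FRET substrate 2 hr RT, then CellTiter-Glo 30 min RT, luminescence.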

[6] = qHTS assay to identify small molecule agonists or antagonists of the thyroid stimulating hormone receptor (TSHR) signaling pathway - wild type cell line counter screen (AID 1259384; calls by dose curve)
How it was run: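 Counter screen in untransfected Hek293: compounds (15-point titration, triplicate) plus phosphodiesterase inhibitor Ro20-1724 added after 18 h plating; 30 min RT. Intracellular cAMP via competitive d2/cryptate immunoassay, 1 h incubation.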

[7] = target: Thyrotropin receptor (Homo sapiens) (UniProt P16473); experiment: qHTS assay to identify small molecule antagonists of the thyroid stimulating hormone receptor (TSHR) signaling pathway (AID 1259385; calls by dose curve; also: nearly all actives have a fitted effect of over 20% in size; also: potency is read from the fitted curve at half-maximal effect)
Sequence of Thyrotropin receptor (Homo sapiens) (P16473 whole entry, looked up): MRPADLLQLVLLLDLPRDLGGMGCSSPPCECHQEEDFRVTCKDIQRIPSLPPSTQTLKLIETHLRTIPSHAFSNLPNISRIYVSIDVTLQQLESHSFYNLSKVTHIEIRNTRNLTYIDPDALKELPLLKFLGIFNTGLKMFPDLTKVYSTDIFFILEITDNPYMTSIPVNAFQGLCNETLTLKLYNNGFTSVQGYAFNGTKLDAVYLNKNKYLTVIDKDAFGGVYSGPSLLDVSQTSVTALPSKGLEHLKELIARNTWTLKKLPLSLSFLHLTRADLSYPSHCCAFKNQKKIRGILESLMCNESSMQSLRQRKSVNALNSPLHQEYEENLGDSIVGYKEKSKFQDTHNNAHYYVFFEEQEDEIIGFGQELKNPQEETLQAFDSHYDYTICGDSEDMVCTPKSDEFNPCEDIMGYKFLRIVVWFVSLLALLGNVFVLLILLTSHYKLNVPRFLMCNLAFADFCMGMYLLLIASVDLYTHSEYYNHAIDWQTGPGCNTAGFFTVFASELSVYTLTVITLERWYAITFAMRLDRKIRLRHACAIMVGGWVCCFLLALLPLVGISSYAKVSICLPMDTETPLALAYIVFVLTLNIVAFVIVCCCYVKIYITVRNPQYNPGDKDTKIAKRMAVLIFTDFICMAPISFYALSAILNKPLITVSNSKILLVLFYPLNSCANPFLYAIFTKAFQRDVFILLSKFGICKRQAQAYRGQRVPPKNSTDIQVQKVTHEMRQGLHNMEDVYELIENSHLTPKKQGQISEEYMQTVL
How it was run: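 Antagonist mode: compound-treated TSHR-expressing HEK293 cells were stimulated with 1.5 ng/mL TSH (final) in presence of Ro20-1724 for 30 min at RT. HTRF cAMP detection after 1 h; each compound tested at 15 concentrations, triplicate.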

[8] = qHTS assay to identify small molecule agonists of the estrogen receptor alpha (ER-alpha) signaling pathway in the presence of an antagonist - cell viability counter screen (AID 1259386);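 also: series mostly up to about 92 µM; cells exposed to compounds for 22 h at 37 °C before the viability read; nearly all actives have a fitted effect of over 30% in size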
How it was run: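 VM7Luc4E2, stripped-serum pre-culture 5 d; 24hr plating; +ICI-182,780 10.0nM final; cpds 15 conc, 22hr, 37C/5% CO2; CellTiter-Fluor added at 21hr, fluorescence 1hr later.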

[9] = target: Progesterone receptor (Homo sapiens) (UniProt P06401); experiment: qHTS assay to identify small molecule agonists of the progesterone receptor (PR) signaling pathway (AID 1346784; calls by dose curve; also: nearly all actives have a fitted effect of over 30% in size)
Sequence of Progesterone receptor (Homo sapiens) (P06401 whole entry, looked up): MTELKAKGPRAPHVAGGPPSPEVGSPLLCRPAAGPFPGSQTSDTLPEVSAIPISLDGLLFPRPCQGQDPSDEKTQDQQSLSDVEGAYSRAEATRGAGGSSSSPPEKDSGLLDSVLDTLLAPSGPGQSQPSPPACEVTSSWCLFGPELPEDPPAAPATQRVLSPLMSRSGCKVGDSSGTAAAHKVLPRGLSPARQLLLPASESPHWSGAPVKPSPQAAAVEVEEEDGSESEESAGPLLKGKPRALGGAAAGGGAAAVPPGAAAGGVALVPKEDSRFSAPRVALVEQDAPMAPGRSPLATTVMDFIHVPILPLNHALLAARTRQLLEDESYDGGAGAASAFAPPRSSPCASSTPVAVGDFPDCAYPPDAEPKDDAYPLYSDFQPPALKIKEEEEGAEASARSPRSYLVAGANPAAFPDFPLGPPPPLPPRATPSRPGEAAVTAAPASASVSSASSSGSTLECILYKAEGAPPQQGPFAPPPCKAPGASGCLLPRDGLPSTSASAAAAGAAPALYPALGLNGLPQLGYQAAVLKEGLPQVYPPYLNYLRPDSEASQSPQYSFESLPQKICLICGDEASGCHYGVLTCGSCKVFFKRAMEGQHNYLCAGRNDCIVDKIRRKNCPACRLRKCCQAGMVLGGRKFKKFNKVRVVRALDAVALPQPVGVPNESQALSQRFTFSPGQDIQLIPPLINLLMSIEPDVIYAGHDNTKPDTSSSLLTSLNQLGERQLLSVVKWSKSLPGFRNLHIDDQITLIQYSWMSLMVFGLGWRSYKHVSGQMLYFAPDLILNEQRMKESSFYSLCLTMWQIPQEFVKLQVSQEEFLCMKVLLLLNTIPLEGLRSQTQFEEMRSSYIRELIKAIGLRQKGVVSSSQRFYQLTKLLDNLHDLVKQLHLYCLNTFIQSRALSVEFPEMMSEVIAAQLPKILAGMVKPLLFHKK
How it was run: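 Compounds were tested for PR agonism in HEK 293T cells bearing a beta-lactamase gene under UAS control. Treatment lasted 16 hr at 37C; signal came from fluorescence of a FRET substrate.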

[10] = target: Progesterone receptor (Homo sapiens) (UniProt P06401); experiment: qHTS assay to identify small molecule antagonists of the progesterone receptor (PR) signaling pathway (AID 1346795; active = well fitted inhibition curve with a large enough effect in the signal ratio in the repeat runs, not every such curve was filed as active; the % refers to the signal ratio; also: potency is read from the fitted curve at half-maximal effect)
How it was run: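 In HEK293T cells bearing the PR-UAS-bla reporter, compound effects on promegestone-driven (1 nM) beta-lactamase expression are assessed after 16 hr using a fluorescent FRET substrate incubated 2 hr at room temperature.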

[11] = qHTS assay to identify small molecule agonists of the progesterone receptor (PR) signaling pathway - cell viability counter screen (AID 1346799; calls by dose curve; also: nearly all actives have a fitted effect of over 45% in size; also: potency is read from the fitted curve at half-maximal effect)
How it was run: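 Here, 3,000 PR-UAS-bla HEK293T cells per well were treated with compounds for 16 hr after a 6 hr preincubation at 37C and 5% CO2; cell viability is the CellTiter-Glo luminescence signal.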

[12] = qHTS assay to identify small molecule antagonists of the TGF-beta/Smad signaling pathway - cell viability counter screen (AID 1346824); also: nearly all actives have a fitted effect of over 50% in size; also: potency is read from the fitted curve at half-maximal effect
How it was run: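 Cytotoxicity counter-screen run in the same wells as the beta-lactamase Smad reporter read: CellTiter-Glo luminescence after 30 min at room temperature. HEK 293T SBE-bla cells had 5 hr compound exposure at 37 C with TGF-beta1 (0.25 ng/mL stock).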

[13] = qHTS assay to identify small molecule agonists of the TGF-beta/Smad signaling pathway (AID 1346859; active = well fitted activation curve with a large enough effect in the signal ratio in the repeat runs, not every such curve was filed as active; the % refers to the signal ratio; also: series mostly up to about 77 µM)
How it was run: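 Each well held 4,000 SBE-bla HEK 293T cells incubated overnight before compound addition; 5 hr later the cleavable FRET substrate went on for 2 hr at room temperature, and fluorescence was read at two emissions.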

[14] = Human pregnane X receptor (PXR) small molecule agonists, qHTS cell viability counter screen (AID 1346977); also: nearly all actives have a fitted effect of over 50% in size; also: potency is read from the fitted curve at half-maximal effect
How it was run: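 Tox21 qHTS format; PXR-Luc HepG2, 2,000/well, charcoal-stripped FBS 5%. Cpd exposure 24hr. Read: CellTiter-Fluor fluorescence, multiplexed with luciferase.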

[15] = qHTS assay to identify small molecule agonists of the TGF-beta/Smad signaling pathway - cell viability counter screen (AID 1346829); also: top concentration of the series differs between compounds; nearly all actives have a fitted effect of over 45% in size
How it was run: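 In parallel with the Smad reporter read, viability of HEK 293T cells stably carrying SBE-bla is quantified by ATP luminescence following 5 hr compound treatment.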

[16] = target: Thyrotropin-releasing hormone receptor (Homo sapiens) (UniProt P34981); experiment: qHTS assay to identify small molecule antagonists of the thyrotropin-releasing hormone receptor (TRHR) signaling pathway (AID 1346877; active = well fitted inhibition curve with a large enough effect in the repeat runs, not every such curve was filed as active; also: series mostly up to about 51 µM)
Sequence of Thyrotropin-releasing hormone receptor (Homo sapiens) (P34981 whole entry, looked up): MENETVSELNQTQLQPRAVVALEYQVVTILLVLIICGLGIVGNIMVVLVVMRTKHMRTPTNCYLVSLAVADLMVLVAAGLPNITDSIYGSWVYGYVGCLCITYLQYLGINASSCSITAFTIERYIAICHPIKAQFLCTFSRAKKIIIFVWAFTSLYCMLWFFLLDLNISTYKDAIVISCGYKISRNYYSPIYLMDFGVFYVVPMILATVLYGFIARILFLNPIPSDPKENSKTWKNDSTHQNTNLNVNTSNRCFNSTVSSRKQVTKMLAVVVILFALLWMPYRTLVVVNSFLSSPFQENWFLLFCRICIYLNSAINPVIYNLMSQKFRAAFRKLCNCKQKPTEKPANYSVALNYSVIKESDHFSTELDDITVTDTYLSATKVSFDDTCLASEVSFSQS
How it was run: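 Intracellular calcium fluorescence, read kinetically every second over 3 min, reports TRH-evoked signalling in HEK293 cells carrying TRHR. Test compounds were added 5 min ahead of a 1 nM TRH challenge.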

[17] = target: Thyrotropin-releasing hormone receptor (Homo sapiens) (UniProt P34981); experiment: qHTS assay to identify small molecule agonists of the thyrotropin-releasing hormone receptor (TRHR) signaling pathway (AID 1346891; calls by dose curve; also: series mostly up to about 58 µM)
How it was run: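 Screening of agonists relied on calcium signalling in HEK293 cells expressing human TRHR: dye loading 2 h at 37 °C preceded compound addition and a 3-min fluorescence time course.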

[18] = target: Estrogen receptor (Homo sapiens) (UniProt P03372); experiment: qHTS assay to identify small molecule agonists of the estrogen receptor alpha (ER-alpha) signaling pathway in the presence of an antagonist (AID 1259383; calls by dose curve; also: top concentration of the series differs between compounds; nearly all actives have a fitted effect of over 15% in size)
Sequence of Estrogen receptor (Homo sapiens) (P03372 whole entry, looked up): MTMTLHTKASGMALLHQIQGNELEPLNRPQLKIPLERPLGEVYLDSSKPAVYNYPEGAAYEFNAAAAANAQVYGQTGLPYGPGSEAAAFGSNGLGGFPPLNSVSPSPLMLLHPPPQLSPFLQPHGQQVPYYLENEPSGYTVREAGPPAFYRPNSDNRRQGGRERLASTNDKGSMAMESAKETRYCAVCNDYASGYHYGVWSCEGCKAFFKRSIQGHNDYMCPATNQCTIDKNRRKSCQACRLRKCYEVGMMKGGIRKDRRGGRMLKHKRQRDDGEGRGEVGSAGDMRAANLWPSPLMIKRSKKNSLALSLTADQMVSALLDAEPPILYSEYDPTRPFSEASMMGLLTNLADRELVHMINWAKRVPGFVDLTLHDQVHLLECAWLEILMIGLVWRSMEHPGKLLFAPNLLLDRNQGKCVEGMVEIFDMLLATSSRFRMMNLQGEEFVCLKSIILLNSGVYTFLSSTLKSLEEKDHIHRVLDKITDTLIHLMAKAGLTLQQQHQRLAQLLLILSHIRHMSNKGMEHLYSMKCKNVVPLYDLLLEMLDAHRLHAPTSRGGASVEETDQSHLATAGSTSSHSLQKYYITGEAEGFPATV
How it was run: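 VM7Luc4E2, endog. ER-alpha + 4×ERE-luc; charcoal-stripped FBS, phenol red-free, 5 d; 24hr plating; +10.0nM ICI-182,780 (final); cpds 15 conc, 22hr, 37C/5% CO2; ONE-Glo luminescence.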

[19] = qHTS assay to identify small molecule antagonists of the progesterone receptor (PR) signaling pathway - cell viability counter screen (AID 1346798); also: series mostly up to about 92 µM; nearly all actives have a fitted effect of over 50% in size
How it was run: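 Following a 4 hr attachment, PR-UAS-bla HEK293T cells in charcoal-stripped FBS medium were exposed to compounds with R5020 for 16 hr; CellTiter-Glo was added and luminescence read after 30 min at room temperature.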

Measured: Potency

C1CCNCC1
not listed: [15] | [16] | [17] | [18] | [19]
inactive: all other assays above

COc1ccccc1N1CCNCC1
not listed: [4] | [18] | [19]
inactive: all other assays above

O=S(=O)(Cl)Cl
not listed: [4] | [10] | [19]
inactive: all other assays above

CCCCCCCCP(=O)(O)O
active: [11] 27.3 µM
not listed: [15] | [18] | [19]
inactive: all other assays above

Cc1ccccc1
not listed: [8] | [18]
inactive: all other assays above

CC(C)(C#N)C(C)(C)C#N
not listed: [4] | [16] | [17] | [18]
inactive: all other assays above

c1ccc2c(c1)-c1cccc3cccc-2c13
not listed: [8] | [10] | [15] | [16] | [17] | [18] | [19]
inactive: all other assays above

O=C(O)c1cc(Cl)ccc1Cl
not listed: [6] | [7] | [16] | [17] | [18] | [19]
inactive: all other assays above

Clc1ccc(Cl)c(Cl)c1
59.5 µM (active) and inactive: [1]
not listed: [4] | [15] | [18]
inactive: all other assays above

CC(C)(C)OOC(C)(C)CCC(C)(C)OOC(C)(C)C
not listed: [5] | [18] | [19]
inactive: all other assays above

CC(C)CCCCCCCOC(=O)c1ccccc1C(=O)OCCCCCCCC(C)C
not listed: [11] | [15] | [18]
inactive: all other assays above

Cc1ncc(C[n+]2csc(CCO)c2C)c(N)n1
not listed: [9] | [10] | [18]
inactive: all other assays above

CCCSP(=S)(OCC)Oc1ccc(SC)cc1 (centres undefined)
not listed: [10] | [16] | [17] | [18]
inactive: all other assays above

COc1ccc(C(=O)c2c(C)n(CCN3CCOCC3)c3ccccc23)cc1
not listed: [6] | [7] | [10] | [11] | [18] | [19]
inactive: all other assays above

Cc1nc2ccccc2c(=O)n1-c1ccccc1Cl
not listed: [4] | [6] | [7] | [8] | [10] | [14] | [15] | [19]
inactive: all other assays above

CC(C)c1ccc(NC(=O)N(C)C)cc1
not listed: [15] | [18]
inactive: all other assays above

CCCCCCCCn1sccc1=O
active: [2] 27.4 µM and 32.1 µM | [3] 61.3 µM and 57.1 µM | [5] 27.4 µM and 28.6 µM | [7] 61.3 µM and 71.9 µM | [10] 34.4 µM and 1.43 µM | [11] 43.4 µM | [12] 49.1 µM and 51.3 µM | [14] 50.1 µM and 25.5 µM
inactive: [1] | [18] | [6] | [9] | [13] | [17]

Cc1nnc(-c2ccccc2)c(=O)n1N
not listed: [4] | [10] | [19]
inactive: all other assays above
